# How the values were obtained:
# Assay in all cases: SPOT peptide array binding signal intensity (averaged, normalized) (arbitrary units (background-subtracted, floor 0; scale differs between SH3 domains)); higher = stronger binding of the SH3 domain to the peptide
# AgAbp1 = molecular target: AgAbp1
# In short: (§1)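 Peptides were synthetic 15-mers on cellulose membranes, with every cysteine replaced by serine. They were incubated overnight at 4°C with GST-SH3 domains from four yeast species at 10 μg/ml in TBS-based blocking buffer. Binding signal, the replicate-averaged normalized and background-subtracted spot intensity, is in arbitrary units that differ between domains.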
# AgBbc1 = molecular target: AgBbc1
# In short: as §1
# AgBem1-D1 = molecular target: AgBem1-D1
# In short: as §1
# AgBzz1-D1 = molecular target: AgBzz1-D1
# In short: as §1
# AgBzz1-D2 = molecular target: AgBzz1-D2
# In short: as §1
# AgCyk3 = molecular target: AgCyk3
# In short: as §1
# AgFus1 = molecular target: AgFus1
# In short: as §1
# AgHof1 = molecular target: AgHof1
# In short: as §1
# AgHse1 = molecular target: AgHse1
# In short: as §1
# AgLsb1 = molecular target: AgLsb1
# In short: as §1
# AgLsb4 = molecular target: AgLsb4
# In short: as §1
# AgMyo5 = molecular target: AgMyo5
# In short: as §1
# AgNbp2 = molecular target: AgNbp2
# In short: as §1
# AgRvs167 = molecular target: AgRvs167
# In short: as §1
# AgSho1 = molecular target: AgSho1
# In short: as §1
# AgSla1-D1-D2 = molecular target: AgSla1-D1-D2
# In short: as §1
# AgSla1-D3 = molecular target: AgSla1-D3
# In short: as §1
# CaAbp1-D1 = molecular target: CaAbp1-D1
# In short: as §1
# CaAbp1-D2 = molecular target: CaAbp1-D2
# In short: as §1
# CaBbc1 = molecular target: CaBbc1
# In short: as §1
# CaBem1-D1 = molecular target: CaBem1-D1
# In short: as §1
# CaBzz1-D1 = molecular target: CaBzz1-D1
# In short: as §1
# CaBzz1-D2 = molecular target: CaBzz1-D2
# In short: as §1
# CaCyk3 = molecular target: CaCyk3
# In short: as §1
# CaFus1 = molecular target: CaFus1
# In short: as §1
# CaHof1 = molecular target: CaHof1
# In short: as §1
# CaHse1 = molecular target: CaHse1
# In short: as §1
# CaLsb1 = molecular target: CaLsb1
# In short: as §1
# CaLsb4 = molecular target: CaLsb4
# In short: as §1
# CaMyo5 = molecular target: CaMyo5
# In short: as §1
# CaNbp2 = molecular target: CaNbp2
# In short: as §1
# CaRvs167 = molecular target: CaRvs167
# In short: as §1
# CaRvs167-3 = molecular target: CaRvs167-3
# In short: as §1
# CaSho1 = molecular target: CaSho1
# In short: as §1
# CaSla1-D1-D2 = molecular target: CaSla1-D1-D2
# In short: as §1
# CaSla1-D3 = molecular target: CaSla1-D3
# In short: as §1
# ScAbp1 = molecular target: ScAbp1
# In short: as §1
# ScBbc1 = molecular target: ScBbc1
# In short: as §1
# ScBem1-D1 = molecular target: ScBem1-D1
# In short: as §1
# ScBzz1-D1 = molecular target: ScBzz1-D1
# In short: as §1
# ScBzz1-D2 = molecular target: ScBzz1-D2
# In short: as §1
# ScCyk3 = molecular target: ScCyk3
# In short: as §1
# ScFus1 = molecular target: ScFus1
# In short: as §1
# ScHof1 = molecular target: ScHof1
# In short: as §1
# ScHse1 = molecular target: ScHse1
# In short: as §1
# ScLsb1 = molecular target: ScLsb1
# In short: as §1
# ScLsb2 = molecular target: ScLsb2
# In short: as §1
# ScLsb3 = molecular target: ScLsb3
# In short: as §1
# ScLsb4 = molecular target: ScLsb4
# In short: as §1
# ScMyo3 = molecular target: ScMyo3
# In short: as §1
# ScMyo5 = molecular target: ScMyo5
# In short: as §1
# ScNbp2 = molecular target: ScNbp2
# In short: as §1
# ScPex13 = molecular target: ScPex13
# In short: as §1
# ScRvs167 = molecular target: ScRvs167
# In short: as §1
# ScSho1 = molecular target: ScSho1
# In short: as §1
# ScSla1-D1-D2 = molecular target: ScSla1-D1-D2
# In short: as §1
# ScSla1-D3 = molecular target: ScSla1-D3
# In short: as §1
# SpAbp1-D1 = molecular target: SpAbp1-D1
# In short: as §1
# SpBbc1 = molecular target: SpBbc1
# In short: as §1
# SpBzz1-D1 = molecular target: SpBzz1-D1
# In short: as §1
# SpBzz1-D2 = molecular target: SpBzz1-D2
# In short: as §1
# SpCyk3 = molecular target: SpCyk3
# In short: as §1
# SpHof1 = molecular target: SpHof1
# In short: as §1
# SpHof1-2 = molecular target: SpHof1-2
# In short: as §1
# SpHof1-3 = molecular target: SpHof1-3
# In short: as §1
# SpHse1 = molecular target: SpHse1
# In short: as §1
# SpLsb1 = molecular target: SpLsb1
# In short: as §1
# SpLsb4 = molecular target: SpLsb4
# In short: as §1
# SpMyo1 = molecular target: SpMyo1
# In short: as §1
# SpNbp2 = molecular target: SpNbp2
# In short: as §1
# SpPex13 = molecular target: SpPex13
# In short: as §1
# SpRvs167 = molecular target: SpRvs167
# In short: as §1
# SpSla1-D1-D2 = molecular target: SpSla1-D1-D2
# In short: as §1
# SpSla1-D3 = molecular target: SpSla1-D3
# In short: as §1
binder,measurement,setting,value
FIRKRAPTPPAPSRS,SPOT peptide array binding signal intensity,AgAbp1,948
same,SPOT peptide array binding signal intensity,AgBbc1,334
same,SPOT peptide array binding signal intensity,AgBem1-D1,340
same,SPOT peptide array binding signal intensity,AgBzz1-D1,224
same,SPOT peptide array binding signal intensity,AgBzz1-D2,120
same,SPOT peptide array binding signal intensity,AgCyk3,1
same,SPOT peptide array binding signal intensity,AgFus1,203
same,SPOT peptide array binding signal intensity,AgHof1,65.2
same,SPOT peptide array binding signal intensity,AgHse1,312
same,SPOT peptide array binding signal intensity,AgLsb1,1090
same,SPOT peptide array binding signal intensity,AgLsb4,60
same,SPOT peptide array binding signal intensity,AgMyo5,1.75
same,SPOT peptide array binding signal intensity,AgNbp2,1060
same,SPOT peptide array binding signal intensity,AgRvs167,5.67
same,SPOT peptide array binding signal intensity,AgSho1,14
same,SPOT peptide array binding signal intensity,AgSla1-D1-D2,196
same,SPOT peptide array binding signal intensity,AgSla1-D3,23.2
same,SPOT peptide array binding signal intensity,CaAbp1-D1,2450
same,SPOT peptide array binding signal intensity,CaAbp1-D2,734
same,SPOT peptide array binding signal intensity,CaBbc1,641
same,SPOT peptide array binding signal intensity,CaBem1-D1,813
same,SPOT peptide array binding signal intensity,CaBzz1-D1,1840
same,SPOT peptide array binding signal intensity,CaBzz1-D2,4040
same,SPOT peptide array binding signal intensity,CaCyk3,19.5
same,SPOT peptide array binding signal intensity,CaFus1,334
same,SPOT peptide array binding signal intensity,CaHof1,0.5
same,SPOT peptide array binding signal intensity,CaHse1,10.8
same,SPOT peptide array binding signal intensity,CaLsb1,167
same,SPOT peptide array binding signal intensity,CaLsb4,198
same,SPOT peptide array binding signal intensity,CaMyo5,12.8
same,SPOT peptide array binding signal intensity,CaNbp2,415
same,SPOT peptide array binding signal intensity,CaRvs167,38.7
same,SPOT peptide array binding signal intensity,CaRvs167-3,40.8
same,SPOT peptide array binding signal intensity,CaSho1,158
same,SPOT peptide array binding signal intensity,CaSla1-D1-D2,1780
same,SPOT peptide array binding signal intensity,CaSla1-D3,7.75
same,SPOT peptide array binding signal intensity,ScAbp1,256
same,SPOT peptide array binding signal intensity,ScBbc1,99
same,SPOT peptide array binding signal intensity,ScBem1-D1,27.5
same,SPOT peptide array binding signal intensity,ScBzz1-D1,160
same,SPOT peptide array binding signal intensity,ScBzz1-D2,53
same,SPOT peptide array binding signal intensity,ScCyk3,46
same,SPOT peptide array binding signal intensity,ScFus1,84.5
same,SPOT peptide array binding signal intensity,ScHof1,5.25
same,SPOT peptide array binding signal intensity,ScHse1,922
same,SPOT peptide array binding signal intensity,ScLsb1,224
same,SPOT peptide array binding signal intensity,ScLsb2,313
same,SPOT peptide array binding signal intensity,ScLsb3,432
same,SPOT peptide array binding signal intensity,ScLsb4,26
same,SPOT peptide array binding signal intensity,ScMyo3,22
same,SPOT peptide array binding signal intensity,ScMyo5,20.8
same,SPOT peptide array binding signal intensity,ScNbp2,2260
same,SPOT peptide array binding signal intensity,ScPex13,156
same,SPOT peptide array binding signal intensity,ScRvs167,613
same,SPOT peptide array binding signal intensity,ScSho1,866
same,SPOT peptide array binding signal intensity,ScSla1-D1-D2,2370
same,SPOT peptide array binding signal intensity,ScSla1-D3,29.8
same,SPOT peptide array binding signal intensity,SpAbp1-D1,342
same,SPOT peptide array binding signal intensity,SpBbc1,6.5
same,SPOT peptide array binding signal intensity,SpBzz1-D1,770
AAAPKHAPPPVPNET,SPOT peptide array binding signal intensity,AgAbp1,≤ 0
same,SPOT peptide array binding signal intensity,AgBbc1,≤ 0
same,SPOT peptide array binding signal intensity,AgBem1-D1,≤ 0
same,SPOT peptide array binding signal intensity,AgBzz1-D1,96
same,SPOT peptide array binding signal intensity,AgBzz1-D2,≤ 0
same,SPOT peptide array binding signal intensity,AgCyk3,≤ 0
same,SPOT peptide array binding signal intensity,AgFus1,≤ 0
same,SPOT peptide array binding signal intensity,AgHof1,≤ 0
same,SPOT peptide array binding signal intensity,AgHse1,≤ 0
same,SPOT peptide array binding signal intensity,AgLsb1,≤ 0
same,SPOT peptide array binding signal intensity,AgLsb4,≤ 0
same,SPOT peptide array binding signal intensity,AgMyo5,2020
same,SPOT peptide array binding signal intensity,AgNbp2,≤ 0
same,SPOT peptide array binding signal intensity,AgRvs167,≤ 0
same,SPOT peptide array binding signal intensity,AgSho1,≤ 0
same,SPOT peptide array binding signal intensity,AgSla1-D1-D2,≤ 0
same,SPOT peptide array binding signal intensity,AgSla1-D3,11
same,SPOT peptide array binding signal intensity,CaAbp1-D1,≤ 0
same,SPOT peptide array binding signal intensity,CaAbp1-D2,≤ 0
same,SPOT peptide array binding signal intensity,CaBbc1,≤ 0
same,SPOT peptide array binding signal intensity,CaBem1-D1,≤ 0
same,SPOT peptide array binding signal intensity,CaBzz1-D1,1240
same,SPOT peptide array binding signal intensity,CaBzz1-D2,66.8
same,SPOT peptide array binding signal intensity,CaCyk3,≤ 0
same,SPOT peptide array binding signal intensity,CaFus1,≤ 0
same,SPOT peptide array binding signal intensity,CaHof1,≤ 0
same,SPOT peptide array binding signal intensity,CaHse1,≤ 0
same,SPOT peptide array binding signal intensity,CaLsb1,≤ 0
same,SPOT peptide array binding signal intensity,CaLsb4,≤ 0
same,SPOT peptide array binding signal intensity,CaMyo5,795
same,SPOT peptide array binding signal intensity,CaNbp2,≤ 0
same,SPOT peptide array binding signal intensity,CaRvs167,≤ 0
same,SPOT peptide array binding signal intensity,CaRvs167-3,0.5
same,SPOT peptide array binding signal intensity,CaSho1,≤ 0
same,SPOT peptide array binding signal intensity,CaSla1-D1-D2,≤ 0
same,SPOT peptide array binding signal intensity,CaSla1-D3,≤ 0
same,SPOT peptide array binding signal intensity,ScAbp1,≤ 0
same,SPOT peptide array binding signal intensity,ScBbc1,≤ 0
same,SPOT peptide array binding signal intensity,ScBem1-D1,≤ 0
same,SPOT peptide array binding signal intensity,ScBzz1-D1,413
same,SPOT peptide array binding signal intensity,ScBzz1-D2,≤ 0
same,SPOT peptide array binding signal intensity,ScCyk3,≤ 0
same,SPOT peptide array binding signal intensity,ScFus1,≤ 0
same,SPOT peptide array binding signal intensity,ScHof1,≤ 0
same,SPOT peptide array binding signal intensity,ScHse1,≤ 0
same,SPOT peptide array binding signal intensity,ScLsb1,≤ 0
same,SPOT peptide array binding signal intensity,ScLsb2,≤ 0
same,SPOT peptide array binding signal intensity,ScLsb3,≤ 0
same,SPOT peptide array binding signal intensity,ScLsb4,≤ 0
same,SPOT peptide array binding signal intensity,ScMyo3,1370
same,SPOT peptide array binding signal intensity,ScMyo5,1840
same,SPOT peptide array binding signal intensity,ScNbp2,≤ 0
same,SPOT peptide array binding signal intensity,ScPex13,≤ 0
same,SPOT peptide array binding signal intensity,ScRvs167,0.167
same,SPOT peptide array binding signal intensity,ScSho1,≤ 0
same,SPOT peptide array binding signal intensity,ScSla1-D1-D2,≤ 0
same,SPOT peptide array binding signal intensity,ScSla1-D3,≤ 0
same,SPOT peptide array binding signal intensity,SpAbp1-D1,≤ 0
same,SPOT peptide array binding signal intensity,SpBbc1,1.5
same,SPOT peptide array binding signal intensity,SpBzz1-D1,≤ 0
same,SPOT peptide array binding signal intensity,SpBzz1-D2,≤ 0
same,SPOT peptide array binding signal intensity,SpCyk3,≤ 0
same,SPOT peptide array binding signal intensity,SpHof1,≤ 0
same,SPOT peptide array binding signal intensity,SpHof1-2,≤ 0
same,SPOT peptide array binding signal intensity,SpHof1-3,5.75
same,SPOT peptide array binding signal intensity,SpHse1,58.8
same,SPOT peptide array binding signal intensity,SpLsb1,≤ 0
same,SPOT peptide array binding signal intensity,SpLsb4,≤ 0
same,SPOT peptide array binding signal intensity,SpMyo1,1720
same,SPOT peptide array binding signal intensity,SpNbp2,≤ 0
same,SPOT peptide array binding signal intensity,SpPex13,≤ 0
same,SPOT peptide array binding signal intensity,SpRvs167,≤ 0
same,SPOT peptide array binding signal intensity,SpSla1-D1-D2,≤ 0
same,SPOT peptide array binding signal intensity,SpSla1-D3,≤ 0
